Hits are enriched below; roughly 17% of the tested compounds scored in any of these assays.
TDP1 cell noCPT = qHTS for Inhibitors of human tyrosyl-DNA phosphodiesterase 1 (TDP1): qHTS in cells in absence of CPT; DT40 Tdp1-/- hTDP1 cells, no CPT, ATP luminescence, 48 h; Potency, µM (doses to about 46.2 µM), without a hit: top-dose activity change, negative = growth inhibition, usual class: inhibitors; hit rate 15% among 420,000; also: % is scaled to controls: 0 for no effect and ±100 for the full control effect; nearly all actives have a fitted effect of over 55% in size
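Stably hTDP1-transfected Tdp1-null chicken DT40 cells were treated with library compounds minus camptothecin and grown for at least 48 hr at 37 °C, after which cellular ATP was quantified by luminescence.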
HT1080 IDH1KD tx = kills HT-1080 cells with IDH1 knockdown. Potency, µM (top dose mostly 46.1 µM), inactives show top-dose activity, negative = toxicity, actives largely listed as cytotoxic. hit rate 2% among 360,000. HT-1080 IDH1 knockdown viability, ATP luminescence, 48 h. AID 686971;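 also: 0% = DMSO wells and -100% = cell-free medium wells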
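% activity derives from luminescence (CellTiter-Glo), normalised to DMSO and no-cell wells. HT-1080-IDH1KD cells, 750/well, had 48 h compound exposure at 37 °C.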
HT1080NT lethal = kills 2HG-producing HT-1080-NT fibrosarcoma cells; HT-1080-NT fibrosarcoma viability, CellTiter-Glo ATP luminescence, 48 h; Potency, µM (series often up to 46.1 µM), for inactives: at the top dose activity, negative = less viability, hits mostly cytotoxic; hit rate 1.6% among 360,000; AID 686970;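 also: NT is the 2HG producing partner of a matched IDH1 knockdown line; 0% = DMSO-treated cells and -100% = media-only wells without cells; nearly all actives have a fitted effect of over 55% in size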
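Fibrosarcoma NT cells, 750 per well in 5% FBS RPMI, were exposed to compound for 48 hours. Viability: CellTiter-Glo luminescence.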
HepG2 tox = kills HepG2 cells in TGF-b inhibitor counter-screen. HepG2 CAGA-GFP viability, ATP luminescence, 18 h. Potency, µM (titrated, usually from 46.1 µM), inactives show top-dose activity change, negative = cytotoxicity, usual class: cytotoxic. hit rate 0.76% among 410,000
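CellTiter-Glo luminescence gave cytotoxicity after 18 hours at 37 degrees C. The cells were HepG2 CAGA-GFP in 1% FBS DMEM, stimulated with 500 pg/mL TGF-beta after compound addition. %Activity was normalised to no-cell wells (complete cell-killing) and DMSO (no toxicity), and curves were fitted and classified.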
TGFb SMAD3 inh = inhibitors of TGF-b signaling; Potency, µM (titrated, usually from 46.1 µM), for inactives: at the highest dose activity, negative = inhibition, most hits filed as inhibitors; hit rate 1.2% among 410,000; HepG2 CAGA-GFP TGF-b/SMAD3 reporter, GFP fluorescence, 18 h; TGF-beta stimulated, 500 pg/mL final; AID 588855; also: % is scaled to controls: 0 for no effect and ±100 for the full control effect; nearly all actives have a fitted effect of over 65% in size
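GFP signal (ex488/em500-530) from TGF-beta-stimulated HEPG2 CAGA-GFP cells, 500 pg/mL final, 18 h at 37 degrees C in DMEM plus 1% FBS, normalized to unstimulated and DMSO-stimulated controls.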
DT40 TDP1 CPT = DT40-hTDP1 cell growth loss with CPT; chicken DT40 Tdp1-/-;hTDP1 cells + 20 nM CPT, ATP luminescence, 48 h; Potency, µM (series often up to 46.2 µM), without a hit: at the top dose activity change, negative = growth inhibition, actives largely listed as inhibitors; hit rate 12% among 420,000; AID 686979; also: % is scaled to controls: 0 for no effect and ±100 for the full control effect; nearly all actives have a fitted effect of over 55% in size
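Chicken DT40 Tdp1-/- cells stably complemented with human TDP1 were seeded at 400 cells/well in medium containing 20 nM camptothecin, exposed to pin-transferred compounds, and grown at 37 °C for at least 48 hr. Viability was read as ATP luminescence.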
* = called active by the depositor; u = inconclusive; x = no result shown; [ ] = dose if it differs, or a comment. Calls follow the shape of the dose curve; as a rule, active = well fitted curve in the direction sought with a large enough effect; inconclusive = small, poorly fitted or top-dose-only effect, or another doubt; inactive = no such curve, though single readings can be large; an effect the other way counts as inactive or inconclusive. Potency is read from the fitted curve at half-maximal effect.

SMILES	TDP1 cell noCPT	HT1080 IDH1KD tx	HT1080NT lethal	HepG2 tox	TGFb SMAD3 inh	DT40 TDP1 CPT
Cc1sc2nc(CSc3ccccc3)nc(N3CCN(C)CC3)c2c1C	16µM*	u	u	-8%	-8%	u
O=C(Nc1ccc(-c2cn3ccsc3n2)cc1)C1COc2ccccc2O1 (stereo unspecified)	u	u	-24%	-23%	-4%	21µM*
Cc1ccc(Cl)cc1NS(=O)(=O)c1ccc2c(c1)NC(=O)CCS2	x	x	x	-31%	-1%	x
Cc1cc(C)cc(-n2c(C)c3c(C)nnc(C)c3c2C)c1	7.3µM*	-8%	1%	0%	-5%	8.2µM*
COc1cc2c(c(OC)c1OC)-c1c(cc3c(c1O)OCO3)C[C@@H](C)[C@@H](C)C2	u	-16%	-27%	-39%	u	23µM*
COCC(C)NC(=O)c1ccc(N(C)C)cc1 (stereo unspecified)	0%	11%	22%	-4%	20%	9%
CCN1C(=O)c2cccc3c(NC(=O)c4cccc(N5C(=O)CCC5=O)c4)ccc1c23	-25%	3%	18%	7%	7%	-21%
CCc1ccc(-c2csc(NC(=O)c3cccnc3)n2)cc1	16µM*	u	-1%	-4%	-7%	u
Cc1cnc(C(=O)N2CCCC(N3CCN(c4ccccc4C)CC3)C2)cn1 (stereo unspecified)	u	17%	12%	4%	9%	18µM*
CCn1c(SCC(=O)NC2CCCCC2)nnc1-c1ccccc1F	-7%	18%	-16%	-10%	-1%	1%
Cc1ccc(S(=O)(=O)CS(=O)(=O)c2ccc(C)cc2)cc1	-20%	u	8%	-1%	-12%	-20%
CCOC(=O)[C@]12CCCC=C1N(CCC1=CCCCC1)C(=O)[C@H](CC(=O)NCc1ccc(C)o1)C2	13µM*	u	u	x	x	u
CCOC(=O)C1CCN(C(=O)c2ccc3c(c2)sc2nc(-c4ccccc4)cn23)CC1	23µM*	x	x	-18%	u	6.5µM*
COc1ccccc1C(=O)Nc1c2c(nn1-c1cccc(C)c1C)CS(=O)(=O)C2	-20%	u	-1%	-7%	-3%	u
CN=CC1=C(O)c2ccccc2C1=O	11%	4%	1%	3%	18%	-2%
O=C(NCc1ccccc1)c1cc(-c2ccncc2)nc2ccccc12	u	-16%	-4%	-41%	0%	u
COc1ccc2noc3c2c1C(=O)c1ccccc1-3	18µM*	-27%	-23%	-106%	-10%	15µM*
COc1ccc(OC)c(S(=O)(=O)N2CCC(C(=O)N3CCc4ccccc4C3)CC2)c1	23µM*	-1%	-12%	-2%	u	u
Cc1c(/C=N/NC(=O)CNc2ccccc2)c2ccccn2c1C(=O)c1ccc(Cl)cc1	u	-11%	-2%	-16%	-18%	u
O=C(Nc1ccc(F)cc1)OCCN1CCN(Cc2ccccc2)CCC1=O	u	1%	-1%	-13%	-28%	u
COC(=O)c1ccc(/C=C/C(=O)c2cccc(OC)c2)cc1	23µM*	23µM*	u	-61%	u	u
Nc1c(C(=O)OCC(=O)NCc2ccccc2)[nH]c(=O)[nH]c1=O	6%	4%	0%	22%	2%	-3%
CCCCCNc1nc(N2CCCC2)c2c(c1C#N)CCN(C)C2	23µM*	u	29µM*	22µM*	u	23µM*
COc1ccc(/C=C/C(=O)c2ccccc2O)cc1CN1CCOCC1	u	u	u	-4%	11%	16µM*
CC(C)NC(=O)CN1C(=O)c2cccc3cccc1c23	9%	4%	4%	-3%	13%	0%
SMILES	TDP1 cell noCPT	HT1080 IDH1KD tx	HT1080NT lethal	HepG2 tox	TGFb SMAD3 inh	DT40 TDP1 CPT
Cn1c(/C(C#N)=C(\O)c2ccc([N+](=O)[O-])s2)nc2ccccc21	-3%	8%	0%	-22%	2%	15%
CCOc1ccc(NC(=O)CN2CCN(C3c4ccccc4-c4ccccc43)CC2)cc1	u	-9%	0%	-12%	17%	u
C[N+]1(CC(=O)c2ccc(-c3ccccc3)cc2)CCOCC1	-16%	x	x	23%	11%	u
O=C(NCC(=O)N(c1ccc(F)cc1)C(C(=O)NC1CCCC1)c1ccncc1)c1ccco1 (stereo unspecified)	0%	34%	21%	-39%	4%	1%
Cc1ccc(OCCN2C(=O)NC3(CCc4ccccc4C3)C2=O)cc1 (stereo unspecified)	1%	-2%	-1%	-52%	-22%	-13%
CCOC(=O)c1c(C)n(-c2ccccc2)c2ccc(OC(=O)c3ccc(OCC)c(OCC)c3)cc12	18µM*	x	x	-1%	16%	u
CC1CN(c2ccnc3cc(Cl)ccc23)CC(C)O1 (stereo unspecified)	12µM*	-6%	-14%	-27%	-8%	u
O=C(CNc1cccc([N+](=O)[O-])c1)N/N=C/c1ccc([N+](=O)[O-])o1	2.6µM*	u	u	-57%	7.1µM*	2.9µM*
O=C(c1ccc2c(c1)N(Cc1ccccc1F)C(=O)c1ccccc1S2(=O)=O)N1CCCCC1	16µM*	x	x	1%	u	u
Cc1ccc(C)c(NC(=O)CN(C)C(=O)c2cc3ccccc3oc2=O)c1	3%	8%	17%	-2%	-9%	3%
O=C(CC(=O)c1ccccc1)Nc1ccc([N+](=O)[O-])cc1	u	-25%	-8%	-28%	u	23µM*
CC1CCCC(NCC(O)COC(c2ccc(F)cc2)c2ccc(F)cc2)C1C (stereo unspecified)	2.6µM*	21µM*	16µM*	22µM*	u	5.2µM*
CCOc1ccc2nc(N3CCCC(C(=O)NCCCN4CC(C)CC(C)C4)C3)sc2c1 (stereo unspecified)	18µM*	u	16µM*	-95%	u	18µM*
C=C(C)c1ccc(C(C)(C)NC(=O)NCc2ccco2)cc1	-19%	-10%[9.24 µM]	0%	-49%	7%	-10%

High-throughput results from PubChem.
